Test results from PubChem BioAssay AID1259349 (Broad Institute, 2017).
Out of some 17,000 compounds screened, about 1,100 (6.5%) were called active. For the sample, actives were picked, then their nearest neighbours and some compounds at random. Unmarked numbers belong to inactive results.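 How the source made its calls: active means z-score of -3 or lower, meaning strong loss of probe binding signal; inactive means the rest.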

target: Insulin-degrading enzyme (Homo sapiens) (UniProt P14735); assay: displacers of FL-6b probe from IDE – biochemical, fluorescence anisotropy, probe displacement, primary screen (AID 1259349); conditions: purified IDE, FL-6b probe fluorescence polarization; at 20 µM; active compounds read low;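 further: His-tagged human IDE residues 42-1019 made in E. coli with 30 nM FL-6b probe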
Sequence (P14735 42-1019 limits assumed): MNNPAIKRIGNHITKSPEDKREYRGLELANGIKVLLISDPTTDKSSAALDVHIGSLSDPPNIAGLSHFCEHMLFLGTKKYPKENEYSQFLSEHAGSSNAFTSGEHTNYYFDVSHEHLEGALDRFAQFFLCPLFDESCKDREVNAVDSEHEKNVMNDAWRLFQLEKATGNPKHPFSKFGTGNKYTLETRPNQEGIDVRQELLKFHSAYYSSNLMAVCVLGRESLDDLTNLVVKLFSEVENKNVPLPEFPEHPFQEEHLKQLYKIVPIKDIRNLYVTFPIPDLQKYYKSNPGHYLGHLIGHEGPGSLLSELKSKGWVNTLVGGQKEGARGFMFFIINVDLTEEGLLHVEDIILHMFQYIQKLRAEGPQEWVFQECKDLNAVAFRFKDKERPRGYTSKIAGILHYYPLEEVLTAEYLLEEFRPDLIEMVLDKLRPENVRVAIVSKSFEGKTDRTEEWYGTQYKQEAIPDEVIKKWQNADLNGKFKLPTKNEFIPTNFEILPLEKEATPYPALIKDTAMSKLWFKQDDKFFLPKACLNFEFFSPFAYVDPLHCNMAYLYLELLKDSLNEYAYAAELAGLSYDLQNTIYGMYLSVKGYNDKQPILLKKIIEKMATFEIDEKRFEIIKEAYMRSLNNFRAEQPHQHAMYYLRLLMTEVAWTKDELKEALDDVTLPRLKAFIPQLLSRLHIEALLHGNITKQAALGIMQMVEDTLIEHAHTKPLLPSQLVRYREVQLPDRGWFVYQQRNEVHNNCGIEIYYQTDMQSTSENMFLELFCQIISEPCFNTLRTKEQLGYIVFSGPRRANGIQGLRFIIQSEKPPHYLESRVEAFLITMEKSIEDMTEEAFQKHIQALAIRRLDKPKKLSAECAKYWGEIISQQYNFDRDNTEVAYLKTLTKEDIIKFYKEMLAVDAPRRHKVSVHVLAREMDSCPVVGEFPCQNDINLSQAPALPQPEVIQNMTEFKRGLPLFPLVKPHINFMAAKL

Structure (SMILES)	z-score
C[C@@H]1CN([C@H](C)CO)C(=O)CCCn2cc(nn2)CO[C@@H]1CN(C)C(=O)Nc1ccc2c(c1)OCO2	-0.664
COc1ccccc1C#Cc1ccc([C@@H]2[C@@H](CO)N(C(=O)C3CC3)[C@H]2C#N)cc1	-8.33 (active)
CO[C@H]1CN(C)C(=O)c2cc(NC(=O)C3CC3)ccc2OC[C@@H](C)N(Cc2cc(F)ccc2F)C[C@H]1C	-1.43
Cc1ccccc1-c1ccc([C@H]2[C@@H](CO)N3C(=O)CN(C(=O)c4ccncc4)C[C@@H]23)cc1	-3.52 (active)
COc1ccc2c3c([nH]c2c1)[C@H](CO)N(Cc1nccs1)CC31CCN(Cc2cccnc2)CC1	-0.878
CC(C)NC(=O)N1CCCCN2[C@@H](CO)[C@@H](c3ccc(C#Cc4ccccc4)cc3)[C@@H]2C1	-8.05 (active)
COc1ccccc1NC(=O)N1CC(=O)N2[C@H](CO)[C@@H](c3ccc(C#Cc4ccc(F)cc4)cc3)[C@H]2C1	3.22
O=C(c1cccc(F)c1)N1CCCCN2[C@H](CO)[C@@H](c3ccc(-c4cncnc4)cc3)[C@H]2C1	1.13
N#C[C@@H]1[C@@H](c2ccc(C3=CCCCC3)cc2)[C@@H](CO)N1C(=O)c1cccc(F)c1	2.45
CN(C)CC#Cc1ccc([C@H]2[C@H]3CN(S(=O)(=O)c4ccccc4F)CCCCN3[C@H]2CO)cc1	1.11
CCCC#Cc1ccc([C@H]2[C@@H](CO)N(C(=O)C3CC3)[C@H]2C#N)cc1	0.0113
COc1ccc(S(=O)(=O)N2CCCCN3[C@@H](CO)[C@@H](c4ccc(C#CCC(C)C)cc4)[C@@H]3C2)cc1	4
CCCC#Cc1ccc([C@H]2[C@@H](CO)N3C(=O)CN(C(=O)c4ccncc4)C[C@@H]23)cc1	3.16
COc1ccc2c3c(n(C)c2c1)[C@@H](CO)N(Cc1ccccc1F)CC31CCN(C(=O)C2CCOCC2)CC1	-2.72
COCC#Cc1ccc([C@@H]2[C@@H](CO)N3C(=O)CN(C(=O)C4CCOCC4)C[C@@H]23)cc1	0.89
COCC(=O)N1CCCCN2[C@H](CO)[C@H](c3ccc(-c4ccc(OC)cc4)cc3)[C@H]2C1	-1.33
O=C(c1ccncc1)N1CCCCN2[C@H](CO)[C@@H](c3ccc(C#Cc4ccccn4)cc3)[C@H]2C1	-2.35
O=C(c1cccnc1)N1CC(=O)N2[C@H](C1)[C@H](c1ccc(-c3ccccc3F)cc1)[C@@H]2CO	-1.28
COc1cccc(C(=O)Nc2ccc3c(c2)C(=O)N(C)[C@H]2CC[C@H](CC(=O)N[C@@H](C)c4ccccc4)O[C@H]2CO3)c1	-1.12
O=C(c1cccnc1)N1CC(=O)N2[C@H](CO)[C@@H](c3ccc(-c4ccc(F)cc4)cc3)[C@@H]2C1	-1.03
COc1cccc(-c2ccc([C@@H]3[C@@H](CO)N4C(=O)CN(C(=O)C5CCCCC5)C[C@H]34)cc2)c1	-3.69 (active)

Structure (SMILES)	z-score
Cc1ccc(S(=O)(=O)Nc2ccc3c(c2)C(=O)N([C@H](C)CO)C[C@@H](C)[C@H](CN(C)S(=O)(=O)c2cccs2)OCCCC[C@@H](C)O3)cc1	-0.652
O=C(c1ccccn1)N1CC2(C1)[C@@H](c1ccccc1)[C@@H](CO)N2C(=O)C1CCCCC1	-4.56 (active)
COc1ccccc1C#Cc1ccc([C@H]2[C@H](CO)N3CCCCN(C(=O)C4CCC4)C[C@@H]23)cc1	-12.3 (active)
C[C@@H]1CN([C@@H](C)CO)C(=O)c2cc(-c3ccc(C#N)cc3)cnc2O[C@@H]1CN(C)Cc1cccnc1	0.499
CCCNC(=O)N1CC2(CN(C(=O)c3cnccn3)C2)c2c([nH]c3cc(OC)ccc23)[C@@H]1CO	-1.28
COc1ccc(CN2CCCCN3[C@H](C2)[C@H](c2ccc(-c4ccc(OC)cc4)cc2)[C@@H]3CO)cc1	3.61
O=C(Cc1ccccn1)N1CC(=O)N2[C@H](CO)[C@H](c3ccc(C#CCC4CCCC4)cc3)[C@@H]2C1	0.616
CC(=O)N(C)C[C@@H]1[C@@H](c2ccc(-c3ccccc3F)cc2)[C@@H](CO)N1C(C)=O	2.54
OC[C@@H]1[C@H](c2ccc(Br)cc2)[C@@H]2CN(Cc3ccccn3)CCCCN12	0.871
COCC(=O)N1CC(=O)N2[C@H](C1)[C@@H](c1ccc(C#Cc3cccc(OC)c3)cc1)[C@@H]2CO	-5.09 (active)
OC[C@@H]1[C@@H](c2ccc(C#CC3(O)CCCC3)cc2)[C@@H]2CN(Cc3cncnc3)CCCCN12	0.144
Cn1cnc(S(=O)(=O)N2CCCCN3[C@H](CO)[C@@H](c4ccc(-c5ccc(F)cc5)cc4)[C@@H]3C2)c1	3.91
N#C[C@@H]1[C@@H](c2ccc(-c3ccccc3F)cc2)[C@@H](CO)N1C(=O)c1ccccn1	-6.83 (active)
N#C[C@@H]1N[C@@H](CO)[C@@H]1c1ccc(C#Cc2ccccc2F)cc1	-3.8 (active)
CCCC#Cc1ccc([C@H]2[C@H]3CN(C(=O)c4cccnc4)CC(=O)N3[C@H]2CO)cc1	0.452
O=C(C1CCC1)N1C[C@@H]2N[C@H](C1)C2c1ccc(-c2cncnc2)cc1 (some centres not stated)	0.446
O=C(C1CCCC1)N1[C@@H](CO)[C@@H](c2ccccc2)C12CN(Cc1ccc(F)cc1)C2	1.26
COc1ccccc1NC(=O)N1[C@@H]2CNC[C@H]1C2c1ccc(-c2ccccc2C)cc1 (some centres not stated)	-4.4 (active)
O=C(c1cccnc1)N1CC(=O)N2[C@H](CO)[C@H](c3ccc(-c4cccnc4)cc3)[C@@H]2C1	1.98
CO[C@@H]1CN(C)C(=O)c2ccc(NS(=O)(=O)c3c(C)noc3C)cc2OC[C@H](C)NC[C@@H]1C	1.77
O=C(Cc1cccnc1)N1CC(=O)N2[C@H](CO)[C@@H](c3ccc(/C=C/c4ccccc4)cc3)[C@H]2C1	-1.1
